Compound activity from PubChem.
TGFb inhibitor: TGF-b pathway inhibition | HepG2 CAGA-GFP TGF-b/SMAD3 reporter, GFP fluorescence, 18 h; TGF-beta stimulated, 500 pg/mL final | Potency, µM (top dose mostly 46.1 µM), for inactives: at the highest dose activity, negative = inhibition, most hits filed as inhibitors | 410,000 compounds, 1.2% hits; also: % is scaled to controls: 0 for no effect and ±100 for the full control effect; nearly all actives have a fitted effect of over 65% in size
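GFP signal (ex488/em500-530) from TGF-beta-stimulated HEPG2 CAGA-GFP cells, 500 pg/mL final, 18 h at 37 degrees C in DMEM plus 1% FBS, normalized to unstimulated and DMSO-stimulated controls.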
HT1080 IDH1KD tx: HT-1080 IDH1 knockdown cell toxicity (counter line). HT-1080 IDH1 knockdown viability, ATP luminescence, 48 h. Potency, µM (doses to about 46.1 µM), for the others: top-dose activity, negative = toxicity, usual class: cytotoxic. 360,000 compounds, 2% hits. AID 686971;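 also: 0% = DMSO wells and -100% = cell-free medium wells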
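In this qHTS, HT-1080 cells depleted of IDH1 are exposed for 48 h at 37 °C to compound titrations. Toxicity is scored from CellTiter-Glo luminescence, with DMSO as full viability and medium alone as none.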
KB-3-1 tox: KB-3-1 parental cell cytotoxicity; KB-3-1 viability, CellTiter-Glo ATP luminescence, 72 h; 400,000 compounds, 1.4% hits; AID 1347075; Potency, µM (titrated, usually from 46.1 µM), usual class: cytotoxic; also: % is scaled to controls: 0 for no effect and ±100 for the full control effect; nearly all actives have a fitted effect of over 60% in size
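KB-3-1 parental drug-naive adenocarcinoma cells in DMEM/10% FBS, incubated 72 h at 37 C with pin-transferred compounds across a concentration series. Viability by CellTiter-Glo luminescence; concentration-response curves fitted after normalization.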
HT1080-NT tox: kills 2HG-producing HT-1080-NT fibrosarcoma cells | HT-1080-NT fibrosarcoma viability, CellTiter-Glo ATP luminescence, 48 h | Potency, µM (doses to about 46.1 µM), for the others: top-dose activity, negative = less viability, hits mostly cytotoxic | 360,000 compounds, 1.6% hits | AID 686970;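 also: NT is the 2HG producing partner of a matched IDH1 knockdown line; 0% = DMSO-treated cells and -100% = media-only wells without cells; nearly all actives have a fitted effect of over 55% in size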
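Toxicity toward the 2HG-producing NT line was scored as %Activity, normalised to DMSO and no-cell wells, from CellTiter-Glo luminescence after 48 hours' treatment.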
HepG2 viability: HepG2 cytotoxicity, counter-screen for TGF-b inhibitors. HepG2 CAGA-GFP viability, ATP luminescence, 18 h. AID 588856. 410,000 compounds, 0.76% hits. Potency, µM (top dose mostly 46.1 µM), for inactives: top-dose activity change, negative = cytotoxicity, hits mostly cytotoxic
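HepG2 CAGA-GFP cells (1000/well, DMEM with 1% FBS) received compound, then TGF-beta at 500 pg/mL final, and were incubated 18 hours at 37 degrees C. Viability was read by CellTiter-Glo luminescence. Media-only wells were set as complete cell-killing and DMSO as no toxicity.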
KB-V1 cytotox: kills drug-selected multidrug resistant KB-V1 cells | KB-V1 MDR cells viability, CellTiter-Glo, 72 h | 400,000 compounds, 3.4% hits | AID 1347076 | Potency, µM (titrated, usually from 46.1 µM), actives largely listed as cytotoxic; also: % is scaled to controls: 0 for no effect and ±100 for the full control effect; nearly all actives have a fitted effect of over 60% in size
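Cells of the MDR subline KB-V1 are plated, dosed with compound at multiple concentrations, and incubated 72 h at 37 degrees C; CellTiter-Glo is then added and luminescence read after 10 min.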
Numbers without * were called inactive; i = inactive; u = inconclusive; x = no result given; [ ] = another dose, or the depositor's remark. A selection: hits, their analogues and other compounds. The true share with any hit is near 6.6%. Calls follow the shape of the dose curve; as a rule, active = well fitted curve in the direction sought with a large enough effect; inconclusive = small, poorly fitted or top-dose-only effect, or another doubt; inactive = no such curve, though single readings can be large; an effect the other way counts as inactive or inconclusive. Potency is read from the fitted curve at half-maximal effect.

SMILES	TGFb inhibitor	HT1080 IDH1KD tx	KB-3-1 tox	HT1080-NT tox	HepG2 viability	KB-V1 cytotox
CN(C)C(=S)NC(=S)Nc1ccc2ccccc2c1	u	-28.7%	u	2.4%	-3.8%	18.4µM*
O=C(Nc1ccccc1)Nc1ccc(C(=O)N2CCCC2)cc1	25.6%	11.6µM*	u	u	-62.5%	u
CC(=O)c1ccc(S(=O)(=O)NCCOc2ccccc2)cc1	3.2%	4.5%	i	7.9%	1.3%	i
CC(C)(C)n1ncc2c(=O)n(Cc3ccc(-c4ccccc4C#N)cc3)cnc21	-2.0%	x	x	x	2.9%	x
COc1ccc(Cc2nc3ccc(C(=O)N4C[C@@H](C)O[C@@H](C)C4)cc3o2)cc1OC	-18.4%	-3.5%	u	-4.9%	-1.1%	i
CCc1ccc(C(=O)CN2C(=O)NC(C)(c3ccc(C)cc3)C2=O)cc1 (centres undefined)	-2.1%	-1.2%	i	-1.0%	2.0%	i
Cc1ccc2c(CNCc3ccc(C)o3)c(C(=O)O)n(Cc3ccccc3C)c2c1	-11.7%	x	i	x	-20.5%	i
Cc1cccc(/N=C/c2sc3ccccc3c2O)n1	-8.6%	-1.9%	i	2.2%	-38.5%	i
CCN1CCN(C(=O)c2c(-c3ccccc3)noc2C)CC1	31.2%	2.4%	i	7.4%	-2.1%	i
Cc1ccc(NC(=O)Cn2c(=O)n(CC3CCCO3)c(=O)c3ccccc32)cc1 (centres undefined)	3.6%	x	i	x	-0.1%	i
COc1cc2ncnc(NCCc3ccccc3)c2cc1OC	u	5.4%	u	10.0%	-24.1%	u
OC[C@@H]1CN(Cc2ccco2)C[C@H](n2cnc3c(NCc4ccncc4)ncnc32)O1	-3.1%	21.1%	i	7.6%	1.4%	i
O=C(NCc1ccccn1)c1cc(Cl)ccc1OCc1ccccc1	0.0%	-18.6%	i	-9.1%	-14.0%	i
COc1ccc(/C=N/NC(=O)CCn2cnc(-c3ccccc3)c2-c2ccccc2)cc1	11.2µM*	3.26µM*	5.17µM*	3.26µM*	-35.1%	i
N=c1c2c(n(Cc3ccc(Cl)c(Cl)c3)c3c1CCC3)CCCC2	u	18.4µM*	i	23.1µM*	-2.6%	i
Cc1ccc(-c2nc3cccnc3s2)cc1NC(=O)Cc1ccccc1	3.0%	x	i	x	-1.1%	i
Cc1csc(NC(=O)c2ccc(C)c(S(=O)(=O)N3CCCCC3)c2)n1	0.0%	-2.6%	u	-1.5%	-5.9%	9.2µM*
N#Cc1c([N+](=O)[O-])cc([N+](=O)[O-])cc1S(=O)(=O)Cc1ccccc1	3.98µM*	2.91µM*	23.1µM*	20.6µM*	10µM*	u
CCOc1ccccc1CNC(=O)c1cc2occc2n1C	-2.0%	6.5%	i	0.4%	-34.7%	i
COc1ccccc1NC1=C(Cl)C(=O)OC1OC(=O)c1ccco1 (centres undefined)	-3.4%	u	i	20.6µM*	-22.4%	i
Cc1cc(C)cc(OC(=O)CS(=O)c2ccc(C(F)(F)F)cc2[N+](=O)[O-])c1 (centres undefined)	u	23.1µM*	u	20.6µM*	-98.9%	u
O=C(N/N=C/c1ccc2c(c1)OCO2)C1COc2ccccc2O1 (centres undefined)	-1.7%	u	i	u	-13.7%	10.3µM*
Cc1ccc2nc(-c3ccc(NC(=S)NC(=O)C(C)C)cc3)sc2c1	-1.8%	1.58µM*	i	2.82µM*	-0.4%	i
COC(=O)C1=C(C)N(CCCC(=O)O)C(=O)NC1c1ccccc1OS(=O)(=O)c1ccccc1[N+](=O)[O-] (centres undefined)	0.4%	-1.5%	i	-0.1%	-6.0%	i
COc1ccc(NC(=O)/C(C#N)=C\c2cc(C)n(-c3ccc4c(c3)OCO4)c2C)cc1	3.0%	2.06µM*	u	1.84µM*	-2.7%	2.06µM*
SMILES	TGFb inhibitor	HT1080 IDH1KD tx	KB-3-1 tox	HT1080-NT tox	HepG2 viability	KB-V1 cytotox
CCC(C)C(NC(=O)C(Cc1ccc(O)cc1)NC(=O)OCc1ccccc1)C(=O)OC (centres undefined)	u	1.0%	i	6.3%	-22.8%	i
C/C(=N/NC(=O)c1ccc2c(c1)OCO2)c1ccc(NC(=O)c2ccc(F)cc2)cc1	-5.9%	9.2%	i	25.1%	0.6%	i
CCN1CCN(CCNC(=O)c2ccc(/C=C3/Sc4ccccc4N(Cc4cccc(Cl)c4)C3=O)cc2)CC1	u	u	u	14.6µM*	22.4µM*	u
O=C(Nc1ccc2[nH]c(=O)[nH]c2c1)c1ccc([N+](=O)[O-])o1	11.2µM*	u	u	-3.6%[9.24 µM]	-30.3%	u
Cc1nnc(SCC(=O)Nc2cccc(S(N)(=O)=O)c2)n1-c1ccccc1	9.9%	13.5%	i	13.6%	18.2%	i
O=c1c(Cl)cc(Cl)nn1-c1ccccc1	u	u	u	u	17.8µM*	u
CC(C)CCNC(=O)c1ccccc1SCC(=O)NC1CCCCCCC1	u	-5.4%	i	1.8%	7.1%	5.8µM*
COc1ccc(N(C(=O)c2ccco2)C(C(=O)NC2CCCCC2)c2cccs2)cc1OC (centres undefined)	-2.5%	-2.1%	i	0.6%	1.0%	i
COc1cc(C)c2ccccc2n1	-2.6%	x	u	x	12.0%	u
CCc1ccc(/C=N/NC(=O)c2cc(-c3cccc([N+](=O)[O-])c3)n[nH]2)cc1	u	6.51µM*	u	7.31µM*	-9.0%	u
Cc1ccc(NC(=O)CSc2nc3ccccc3c(=O)n2CCCN2CCCCC2)cc1C	u	u	u	-14.3%	17.8µM*	u
Cc1ccc2c(c1)c1ncnc(N3CCN(c4ccccc4)CC3)c1n2C	9.7%	1.4%[9.24 µM]	i	0.7%	-1.3%	u
O=C(c1ccco1)N1CCC(n2nnc3ccccc32)CC1	-18.7%	-1.9%	i	u	-1.8%	13µM*
O=S1(=O)C=C(Sc2nc3ccccc3s2)c2ccccc21	2.82µM*	2.59µM*	2.31µM*	2.31µM*	11.2µM*	u
O=C(CCn1cnc(-c2ccccc2)c1-c1ccccc1)N/N=C/c1ccccc1O	u	14.6µM*	u	13µM*	-43.0%	i
Cn1ncc2c(Nc3ccc(O)cc3)nc(Cl)nc21	3.0%	u	i	-22.6%	9.5%	i
Cc1cc(C(=O)N/N=C/c2cc([N+](=O)[O-])ccc2O)c2ccccc2n1	u	u	i	u	-25.2%	u
COc1ccccc1NC(=O)Nc1nc(C(N)Cc2ccc(Cl)cc2)cs1 (centres undefined)	u	u	i	u	-91.1%	i
CCC(=NCCc1c(C)[nH]c2ccc(OC(F)(F)F)cc12)C1=C(O)CC(c2ccccc2)CC1=O (centres undefined)	u	5.8µM*	4.11µM*	4.11µM*	-10.0%	2.91µM*
COc1ccc(C2=NC(C)(C)N(CC(=O)Nc3cccc(C)c3)C2=O)cc1	x	x	x	x	-0.9%	x
N#CN1C2CCC1CC(O)(c1ccccc1)C2 (centres undefined)	13.6%	10.7%	i	u	4.5%	i
c1ccc(-c2nnc(OCc3cccnc3)c3ccccc23)cc1	u	-13.4%	i	-23.9%	-31.1%	i
NC(=O)c1cccc(-c2ccnc3c2CC(C(=O)NCc2ccccc2)O3)c1 (centres undefined)	2.7%	u	3.66µM*	u	-15.4%	i
